Experimental data as given in PubChem BioAssay (Tox21).
Where “and” joins values, the source holds several entries; their conditions need not be identical. Equal entries are not always repeated. Unmarked numbers belong to inactive results. Results filed as inconclusive are left out. Where a call stands in place of a potency, no number is given. Calls of active or inactive are those of the source. Unless noted, calls follow the shape of the dose curve; as a rule, active = well fitted curve in the direction sought with a large enough effect in the repeat runs; inconclusive = weak or mixed curves; inactive = flat fitted curve, though single readings scatter.

Columns and labels:
[1] = qHTS assay to test for compound auto fluorescence at 535 nm (green) in HEK293 cells (AID 720680)
[2] = qHTS assay to test for compound auto fluorescence at 460 nm (blue) in HEK293 cell free culture (AID 720681)
Method in brief: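 Blue fluorescence (Ex 405/Em 460 nm, triamterene-equivalent) was read immediately after pin transfer of compound or DMSO into medium (DMEM, 10% FBS) without cells.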

[3] = qHTS assay to test for compound auto fluorescence at 535 nm (green) in HEK293 cell free culture (AID 720682)
Method in brief: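 Read-out: 485/535 nm fluorescence intensity, calibrated against fluorescein. Medium only (DMEM + 10% FBS, no cells); test compound or DMSO vehicle added by pintool before plate reading.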

[4] = qHTS assay to test for compound auto fluorescence at 590 nm (red) in HEK293 cell free culture (AID 720683)
Method in brief: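 Red-channel autofluorescence of compounds in culture medium (DMEM, 10% FBS), no cells, measured at 540/590 nm. Rose Bengal sodium is the reference fluorophore for equivalence.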

[5] = qHTS assay to test for compound auto fluorescence at 590 nm (red) in HepG2 cell free culture (AID 720684)
Method in brief: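 Steps: dispense MEM/10% FBS medium, no cells; pin compound or DMSO vehicle; read red channel, Ex/Em 540/590 nm. Output given as Rose Bengal sodium equivalents.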

[6] = qHTS assay to test for compound auto fluorescence at 460 nm (blue) in HepG2 cell free culture (AID 720685)
Method in brief: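 Compound (23 nL) or DMSO pinned into cell-free MEM with 10% FBS; blue fluorescence read at 405/460 nm excitation/emission, expressed as auto-fluorescence equivalency to triamterene.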

[7] = qHTS assay to test for compound auto fluorescence at 535 nm (green) in HepG2 cell free culture (AID 720686)
[8] = qHTS assay to test for compound auto fluorescence at 460 nm (blue) in HepG2 cells (AID 720687)
Method in brief: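 Blue-channel autofluorescence (Ex/Em 405/460 nm, triamterene-equivalent) was measured after 1 hr compound exposure at 37 C, 5% CO2. Cells were HepG2, plated overnight at 37 C in MEM plus 10% FBS.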

[9] = biological target: Glucocorticoid receptor (Homo sapiens) (UniProt P04150); experiment: qHTS assay to identify small molecule antagonists of the glucocorticoid receptor (GR) signaling pathway (AID 720692; active = well fitted inhibition curve with a large enough effect in the signal ratio in the repeat runs, not every such curve was filed as active; the % refers to the signal ratio; also: potency is read from the fitted curve at half-maximal effect)
Method in brief: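 Cells plated, rested 4 h at 37 C/5% CO2; compounds in DMSO pin-transferred; dexamethasone added to 5 nM final; 18 h at 37 C; B/G FRET substrate added, 2 h room temperature; fluorescence measured.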

[10] = biological target: Glucocorticoid receptor (Homo sapiens) (UniProt P04150); experiment: qHTS assay to identify small molecule agonists of the glucocorticoid receptor (GR) signaling pathway (AID 720691; active = well fitted activation curve with a large enough effect in the signal ratio in the repeat runs, not every such curve was filed as active; the % refers to the signal ratio)
Method in brief: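 Agonist mode in a HeLa line carrying a GRE-controlled beta-lactamase reporter. Compounds act for 18 h at 37 C before a 2 h room-temperature FRET substrate step and fluorescence reading.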

Glucocorticoid receptor (Homo sapiens), sequence (P04150 whole entry, looked up): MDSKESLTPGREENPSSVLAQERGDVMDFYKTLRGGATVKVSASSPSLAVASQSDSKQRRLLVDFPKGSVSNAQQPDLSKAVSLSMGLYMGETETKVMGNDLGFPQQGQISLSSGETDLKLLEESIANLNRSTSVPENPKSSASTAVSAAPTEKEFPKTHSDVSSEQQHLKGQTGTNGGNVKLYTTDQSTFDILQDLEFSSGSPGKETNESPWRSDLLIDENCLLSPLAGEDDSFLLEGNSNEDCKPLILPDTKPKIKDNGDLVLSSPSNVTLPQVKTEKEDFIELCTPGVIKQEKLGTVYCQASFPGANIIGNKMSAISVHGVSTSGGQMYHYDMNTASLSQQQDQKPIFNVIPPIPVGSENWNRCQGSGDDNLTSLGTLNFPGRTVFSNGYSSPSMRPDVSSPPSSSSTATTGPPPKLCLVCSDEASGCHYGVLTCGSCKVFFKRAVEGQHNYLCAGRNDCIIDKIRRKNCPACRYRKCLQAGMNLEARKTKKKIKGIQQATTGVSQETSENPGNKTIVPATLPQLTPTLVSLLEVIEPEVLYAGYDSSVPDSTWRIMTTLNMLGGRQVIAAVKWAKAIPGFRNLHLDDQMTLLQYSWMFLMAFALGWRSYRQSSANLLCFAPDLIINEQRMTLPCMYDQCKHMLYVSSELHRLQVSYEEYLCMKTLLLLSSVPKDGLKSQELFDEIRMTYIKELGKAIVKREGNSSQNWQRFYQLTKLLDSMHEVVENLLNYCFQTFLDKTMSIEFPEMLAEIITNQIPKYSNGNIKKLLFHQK

| SMILES | outcome [1] | Potency [2] | outcome [3] | outcome [4] | outcome [5] | Potency [6] | outcome [7] | Potency [8] | Potency [9] | Potency [10] | fluorescence, % of fluorescein [1] | fluorescence, % of fluorescent control [2] | activity change [3] | fluorescence, % of fluorescent control [4] | fluorescence, % of Rose Bengal [5] | fluorescence, % of fluorescent control [6] | fluorescence, % of fluorescein control [7] | fluorescence, % of fluorescent control [8] |
| --- | --- | --- | --- | --- | --- | --- | --- | --- | --- | --- | --- | --- | --- | --- | --- | --- | --- | --- |
| Clc1ccc(C(c2ccccc2Cl)C(Cl)(Cl)Cl)cc1 (configuration not stated) | inactive | inactive | inactive | inactive | inactive | inactive | inactive | inactive | 22 µM (active) and 20.3 µM (active) |  |  |  |  |  |  |  |  |  |
| CCN(CC)c1c([N+](=O)[O-])cc(C(F)(F)F)c(N)c1[N+](=O)[O-] | inactive | inactive | inactive | inactive | inactive | inactive |  | inactive |  |  |  |  |  |  |  |  |  |  |
| ClC1=C(Cl)[C@]2(Cl)[C@@H]3[C@@H]4C[C@@H]([C@H]5O[C@@H]45)[C@@H]3[C@@]1(Cl)C2(Cl)Cl | inactive | inactive | inactive | inactive | inactive | inactive | inactive | inactive | 36.7 µM (active) | inactive |  |  |  |  |  |  |  |  |
| CC(C)Oc1cccc(NC(=O)c2ccccc2C(F)(F)F)c1 | inactive | inactive | inactive | inactive | inactive | inactive | inactive | inactive |  | inactive |  |  |  |  |  |  |  |  |
| CCCCN(CCCC)C(=S)[S-].CCCCN(CCCC)C(=S)[S-].[Zn+2] | inactive | inactive | inactive | inactive | inactive | inactive |  | inactive |  |  |  |  |  |  |  |  |  |  |
| Clc1ccc(CCC(Cn2ccnc2)Sc2c(Cl)cccc2Cl)cc1 (configuration not stated) |  |  |  |  |  |  |  |  | inactive |  | 0.0661% [at 18.6 µM] | 0.052% [at 18.6 µM] | -0.055% [at 18.6 µM] | -0.0573% [at 18.6 µM] | 0.657% [at 18.6 µM] | 0.0259% [at 18.6 µM] | 0.0716% [at 18.6 µM] | -0.0565% [at 18.6 µM] |
| CC(c1ccc(O)cc1)c1ccc(O)cc1 | inactive | inactive | inactive | inactive | inactive | inactive | inactive | inactive | inactive |  |  |  |  |  |  |  |  |  |
| C[C@@H]1O[C@@H](O[C@@H]2C=C3CC[C@@H]4[C@H](CC[C@]5(C)[C@@H](c6ccc(=O)oc6)CC[C@]45O)[C@@]3(C)CC2)[C@H](O)[C@H](O)[C@H]1O |  |  |  |  |  |  |  |  | 0.0574 µM (active) | inactive | 0.0243% [at 18.6 µM] | 0.328% [at 18.6 µM] | 0.0268% [at 18.6 µM] | -0.024% [at 18.6 µM] | -0.272% [at 18.6 µM] | 0.14% [at 18.6 µM] | -0.0466% [at 18.6 µM] | 0.187% [at 18.6 µM] |
| CCCSP(=O)(OCC)SCCC | inactive | inactive | inactive | inactive | inactive | inactive | inactive | inactive |  | inactive |  |  |  |  |  |  |  |  |
| CC(=O)/C=C/c1ccc2c(c1)OCO2 | inactive | inactive | inactive | inactive | inactive | inactive | inactive | inactive |  | inactive |  |  |  |  |  |  |  |  |
| C=CC(=O)OCCCCOC(=O)C=C | inactive | inactive | inactive | inactive | inactive | inactive | inactive | inactive | 24.5 µM (active) | inactive |  |  |  |  |  |  |  |  |
| CC(C)OC(=O)C(O)(c1ccc(Cl)cc1)c1ccc(Cl)cc1 | inactive | inactive | inactive | inactive | inactive | inactive | inactive | inactive | 30.9 µM (active) | inactive |  |  |  |  |  |  |  |  |
| Oc1c(Br)c(Br)c(Br)c(Br)c1Br | inactive | inactive | inactive | inactive | inactive | inactive | inactive | inactive | 13.9 µM (active) | inactive |  |  |  |  |  |  |  |  |
| CCOP(=S)(OCC)OC(Cl)C(Cl)(Cl)Cl (configuration not stated) | inactive | inactive | inactive | inactive | inactive | inactive | inactive | inactive | inactive | inactive |  |  |  |  |  |  |  |  |
| CN(C)[C@@H]1C(=O)C(C(N)=O)=C(O)[C@@]2(O)C(=O)C3=C(O)c4c(O)ccc(Cl)c4[C@@](C)(O)[C@H]3C[C@@H]12 | inactive | inactive | inactive | inactive | inactive | inactive | inactive | inactive | inactive | inactive |  |  |  |  |  |  |  |  |
| O=C1c2ccccc2C(=O)C1C(=O)C(c1ccccc1)c1ccc(Cl)cc1 (configuration not stated) | inactive | inactive | inactive | inactive | inactive | inactive | inactive | inactive | 12.3 µM (active) | inactive |  |  |  |  |  |  |  |  |
| CN(C)c1ccc(N=Nc2ccccc2)cc1 | inactive | inactive | inactive | inactive | inactive | inactive | inactive | inactive | inactive | inactive |  |  |  |  |  |  |  |  |
| CCCN(CC)CC1COC2(CCC(C(C)(C)C)CC2)O1 (configuration not stated) | inactive | inactive | inactive | inactive | inactive | inactive | inactive | inactive | inactive | inactive |  |  |  |  |  |  |  |  |
| S=C(SSC(=S)N1CCCCC1)N1CCCCC1 | inactive | inactive | inactive | inactive | inactive | inactive | inactive | inactive | inactive |  |  |  |  |  |  |  |  |  |
| Cc1cc(C(C)(C)c2cc(C)c(O)c(C)c2)cc(C)c1O | inactive | inactive | inactive | inactive | inactive | inactive | inactive | inactive | 4.74 µM (active) |  |  |  |  |  |  |  |  |  |
| CC(C)CC(C)(c1ccc(O)cc1)c1ccc(O)cc1 | inactive | inactive | inactive | inactive | inactive | inactive | inactive | inactive | 19.5 µM (active) |  |  |  |  |  |  |  |  |  |
| CC(C)OS(C)(=O)=O | inactive | inactive | inactive | inactive | inactive | inactive |  | inactive |  |  |  |  |  |  |  |  |  |  |
